# Assay results reported in PMC4336329 (PLoS ONE, 2015).
# About 14,000 (4.5%) of roughly 310,000 compounds showed an effect of 50% or more. Effects have a minus sign here. What follows is part of a selection rich in strong results, with near analogues and random picks from the rest.
# Biological target: human ether-à-go-go-related gene (hERG) potassium channel (human, UniProt Q12809)
# Assay: primary screen, population patch clamp on CHO cells stably expressing hERG; higher = less effect of the substance
# 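Note: peak tail current of the secondary pulse compared with the same well before compound.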
# human ether-à-go-go-related gene (hERG) potassium channel, sequence (Q12809 whole entry, looked up): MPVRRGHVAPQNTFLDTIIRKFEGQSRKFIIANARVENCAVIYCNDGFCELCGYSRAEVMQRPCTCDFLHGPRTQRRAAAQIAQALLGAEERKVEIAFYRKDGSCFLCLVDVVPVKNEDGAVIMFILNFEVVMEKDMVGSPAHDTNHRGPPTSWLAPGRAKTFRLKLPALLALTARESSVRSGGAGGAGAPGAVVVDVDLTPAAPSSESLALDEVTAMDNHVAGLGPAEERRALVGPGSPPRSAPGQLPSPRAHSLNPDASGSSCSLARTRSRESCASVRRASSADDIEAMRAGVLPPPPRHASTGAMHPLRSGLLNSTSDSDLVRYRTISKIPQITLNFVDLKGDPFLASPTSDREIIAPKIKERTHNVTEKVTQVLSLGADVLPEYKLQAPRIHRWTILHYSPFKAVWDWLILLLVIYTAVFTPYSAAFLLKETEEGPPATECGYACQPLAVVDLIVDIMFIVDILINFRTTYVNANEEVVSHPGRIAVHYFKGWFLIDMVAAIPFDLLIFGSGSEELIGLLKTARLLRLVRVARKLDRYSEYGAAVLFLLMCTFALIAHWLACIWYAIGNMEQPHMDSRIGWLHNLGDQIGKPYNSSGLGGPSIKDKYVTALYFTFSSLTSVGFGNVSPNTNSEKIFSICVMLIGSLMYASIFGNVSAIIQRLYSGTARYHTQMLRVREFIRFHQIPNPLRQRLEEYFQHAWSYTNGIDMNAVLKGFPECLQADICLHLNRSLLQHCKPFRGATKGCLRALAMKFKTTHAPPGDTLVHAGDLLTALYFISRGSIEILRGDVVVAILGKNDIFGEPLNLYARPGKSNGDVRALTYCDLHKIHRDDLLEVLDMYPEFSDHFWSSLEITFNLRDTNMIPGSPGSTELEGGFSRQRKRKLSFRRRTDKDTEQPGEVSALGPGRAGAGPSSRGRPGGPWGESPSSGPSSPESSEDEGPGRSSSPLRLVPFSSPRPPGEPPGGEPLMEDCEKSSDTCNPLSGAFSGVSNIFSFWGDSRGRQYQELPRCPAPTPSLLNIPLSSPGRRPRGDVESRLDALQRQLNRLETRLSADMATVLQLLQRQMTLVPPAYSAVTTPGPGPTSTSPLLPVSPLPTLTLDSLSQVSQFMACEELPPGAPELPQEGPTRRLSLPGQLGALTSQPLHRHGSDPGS
row,SMILES,"hERG current change (%, negative = inhibition) at 10uM [%]"
1,CCOc1cc(C=O)cc(Br)c1OCC(N)=O,2.71
2,O=C(Nc1cccc(Cl)c1)OCc1cn(-c2ccc(Cl)cc2)nn1,1.69
3,Cc1cccn(Cc2c(Cl)cccc2Cl)c1=O,-9.53
4,COc1ccc(-n2c(=O)c3ccccc3n(CC(=O)NCC3CCCO3)c2=O)cc1 (centres unmarked),13.4
5,CCN(Cc1ccc(OC)c(COC)c1)CC1CCCN(CCc2cccc(F)c2)C1 (centres unmarked),-67.7
6,CSc1nnc(-c2ccco2)c(-c2ccco2)n1,2.75
7,CCOC(=O)C1CCCN(C(=O)CSc2nccn2C)C1 (centres unmarked),-0.344
8,COc1ccc(N/C(N)=N/c2nc(C)cc(C)n2)c(OC)c1,-26.4
9,CC(/C=N/NC(=O)c1nnn(-c2nonc2N)c1C(C)C)=C\c1ccco1,8.07
10,CSc1nc([O-])cc(=O)n1-c1ccc(F)cc1.[K+],2.86
11,O=C(CCC1CCN(C(=O)Cc2c(F)cccc2F)CC1)NC1CC1,11.9
12,COc1ccc(NC(=O)C2C3C=CC4(O3)C2C(=O)N(CCN2CCCCC2)C4C(=O)NC2CCCCC2)cc1 (centres unmarked),9.9
13,Cc1ccc(NC(=O)CSc2nc3ccccc3c(=O)n2CCCC(=O)N2CCCC2)cc1,-44.5
14,COc1cc(-c2noc(C)c2/C=C/c2cccc([N+](=O)[O-])c2)cc(OC)c1OC,-2.59
15,N#Cc1nc(COc2ccccc2)oc1N1CCOCC1,-19.6
16,CCN(CC)S(=O)(=O)c1ccc(N(C)C)c(NC(=O)CSCc2c(C)noc2C)c1,-60.4
17,Cc1nc2nc(SCc3ccc([N+](=O)[O-])cc3)[nH]c2cc1Br,1.02
18,CN(CC(=O)Nc1ccc(Cl)c(S(=O)(=O)N2CCOCC2)c1)C(=O)c1cccs1,-44.2
19,O=C(Cc1ccc(S(=O)(=O)N2CCOCC2)s1)NCCC(c1ccccc1)c1ccccc1,-54.8
20,CNc1oc(/C=C/c2ccccc2)nc1C#N,8.33
21,COc1ccc(CCN2CC(C(=O)NCCc3ccc(C(F)(F)F)cc3)CCC2=O)cc1 (centres unmarked),-46.8
22,O=C(Nc1cccc(C(F)(F)F)c1)C(SCCO)c1ccccc1 (centres unmarked),-4.8
23,CC(C)(C)N/N=C/c1cc(Cl)cc([N+](=O)[O-])c1O.Cl,-10.9

row,SMILES,"hERG current change (%, negative = inhibition) at 10uM [%]"
1,CN(Cc1ccco1)S(=O)(=O)c1nnc(NC(=O)c2ccccc2Cl)s1,15
2,COc1cccc(N2C(=O)CN(Cc3ccc(OC)c(OC)c3)C2=S)c1,17
3,CCc1nnc(NC(=O)CSc2nc3[nH]c(=O)cc(O)c3s2)s1,-0.838
4,COc1ccc(-c2cc(C(=O)NCCCn3ccnc3)c3ccccc3n2)c(OC)c1,-32
5,CN(Cc1ccc(Cl)cc1)C(=O)c1ccc(S(=O)(=O)NCc2ccco2)cc1,-51.8
6,COc1cccc(C(=O)N2CCC(C(=O)NCc3ccco3)CC2)c1,-14.9
7,Fc1ccc(-c2csc(N3CCSCC3)n2)cc1,17.6
8,CCn1c(SC/C=C/c2ccccc2)nnc1-c1cnccn1,-14.7
9,Cc1oc(-c2cccc(F)c2)nc1CN1CCCCC1CCn1cccn1 (centres unmarked),-73.1
10,CCc1nc(N2CCN(S(=O)(=O)c3ccc(Br)cc3)CC2)c2c(C)c(C)sc2n1,-32
11,COc1ccc(CN2CCN(c3ccccc3F)CC2)c(OC)c1,-75.1
12,COc1ccc(N2CC(NC(=O)c3cccc4ccccc34)CC2=O)cc1OC (centres unmarked),-2.85
13,Cc1ccc(C)c(N2CCN(C(=O)CN(C)S(=O)(=O)c3ccc4c(c3)CCC(=O)N4)CC2)c1,-41.5
14,O=C(CCCCCn1c(SCc2ccncc2)nc2ccccc2c1=O)NCc1ccco1,-86
15,COC(=O)c1cc(OC)c(OC)cc1NC(=O)c1cc(C(C)(C)C)oc1C,5.71
16,O=C(C(NS(=O)(=O)c1cccc2nsnc12)c1ccccc1)N1CCN(c2ccccn2)CC1 (centres unmarked),-64.8
17,CCOC(=O)C1CCCN(c2c(N3CCN(C4CCCCC4)CC3)c(=O)c2=O)C1 (centres unmarked),-55.8
18,CCOC(=O)c1sc(NC(=O)CN2CCN(c3ccccc3)CC2)nc1C,-5.78
19,CCn1cc(CN2CCN(Cc3ccccc3)C(CCO)C2)c2ccccc21 (centres unmarked),-32
20,CCN(CC)CCCCCCCCOC(=O)c1cc(OC)c(OC)c(OC)c1.Cl,-50.1
21,COc1ccc(C[C@@H]2CN3C(=NC[C@@H]3Cc3ccc(O)cc3)N2C[C@H](C)NC(=O)CCC2CCCCC2)cc1,-80.6
22,CCOc1ccc(NC(=O)CN(C)C(=O)/C=C/c2ccco2)cc1OCC,-61.2
23,CCN(CC(=O)NCc1ccc(F)cc1)C(=O)/C=C/c1ccc(OC)cc1,-48

row,SMILES,"hERG current change (%, negative = inhibition) at 10uM [%]"
1,CN(CC(=O)N1CCN(c2ccccn2)CC1)S(=O)(=O)c1ccc(Br)cc1,-54.8
2,O=C(CC(C(=O)O)c1ccc(Cl)cc1Cl)c1ccc(Cl)cc1 (centres unmarked),11.4
3,COc1ccc(NC(=O)c2ccc(COc3ccccc3)o2)c(OC)c1,-7.06
4,CC1CCN(c2nc3ccc(C(=O)O)cc3s2)CC1,22.8
5,COc1ccc(-c2noc(N3CCC(C(=O)NCc4ccc(F)cc4)CC3)n2)cc1,-20.4
6,c1ccc(CNCc2ccc3c(c2)OCO3)nc1,11.2
7,CC(C)[C@H](NC(=O)OC(C)(C)C)C(=O)N1CCC(C(=O)N[C@@H](C)C(=O)Nc2ccc(F)cc2)CC1,10.7
8,Cc1cccc(OCC(=O)NNC(=O)c2cc3ccccc3oc2=O)c1,-9.32
9,Cc1ccc(/C=C/C(=O)Nc2cccc(S(=O)(=O)N3CCOCC3)c2)o1,-19.9
10,O=C(NCCC1=CCCCC1)C1CCCN(S(=O)(=O)c2ccccc2)C1 (centres unmarked),6.97
11,CCOC(=O)N1CCC(NC(=O)CS(=O)(=O)Cc2nc(-c3cccc(OC)c3)oc2C)CC1,-54.2
12,O=C(NC1CCCCC1)C(c1cccs1)N(CC1CCCO1)C(=O)c1csnn1 (centres unmarked),-16.1
13,c1ccc(-c2nnc(OCC3CCCO3)c3ccccc23)cc1 (centres unmarked),-10.8
14,CCOc1ccc2nc(NCCNC(=O)C(C)C)c(C)cc2c1,-61
15,CC(C)=C(NC(=O)c1ccccc1Br)C(=O)NCCc1nc2ccccc2[nH]1,3.68
16,O=c1c2c3c(sc2nc2n1CCCCC2)C(O)CCC3 (centres unmarked),3.27
17,O=C(N=C1SC2CS(=O)(=O)CC2N1c1ccc(Cl)cc1Cl)C1CC1 (centres unmarked),-7.48
18,CCN1/C(=C/C(C)=O)Sc2ccc(OC)cc21,-12.7
19,O=C(NCc1ccccc1)NS(=O)(=O)c1ccccc1Cl,-4.3
20,CC(c1ccco1)N(C(=O)c1ccccc1NS(=O)(=O)c1ccc(Cl)c([N+](=O)[O-])c1)c1ccccn1 (centres unmarked),-6.14
21,CC1CCCCN1CCCNC(=O)c1nn(C)c2c1CSc1ccccc1-2 (centres unmarked),-67.1
22,Cc1ccc(Cn2c(=N)c(C#N)cc3c(=O)n4cccc(C)c4nc32)cc1,-13
23,Cc1ccc(N2CC(c3nc4ccccc4n3C)CC2=O)cc1 (centres unmarked),-21.5

row,SMILES,"hERG current change (%, negative = inhibition) at 10uM [%]"
1,O=C(NCCc1cccnc1)C1CCC(=O)N(Cc2cccc(C(F)(F)F)c2)C1 (centres unmarked),-8.64
2,CCn1c(SCC(=O)Nc2ccccc2C)nc2nc3c(cc2c1=O)COC(C)(C)C3,-21.4
3,CCCn1c(SCC(=O)N2CCN(c3ccc(OC)cc3)CC2)nc2c1c(=O)n(C)c(=O)n2C,-36
4,COc1ccc(N2CCN(c3ccc(C(=O)O)cc3[N+](=O)[O-])CC2)cc1,11
5,NC(=O)c1cc(N2C(=O)C=CC2=O)ccc1Cl,1.79
6,CCOc1ccc(NC(=O)c2ccc(Br)o2)c([N+](=O)[O-])c1,5.5
7,CN1CCN(C(=O)c2cc3sc4ccccc4c3s2)CC1,-15.5
8,O=C(CCNC(=O)c1ccc(Cl)cc1)Nc1cccc(S(=O)(=O)N2CCCCCC2)c1,-57.3
9,CCN(CC)S(=O)(=O)c1cccc(NC(=O)c2ccc(Br)cc2)c1,4.07
10,CCN(CC(=O)Nc1c(F)cccc1F)C(=O)C1CC1,3.28
11,CN1CCC(OC(=O)c2cccc(Cl)c2)CC1.Cl,-8.64
12,CCOC(=O)N1CCN(C(=O)COc2ccc([N+](=O)[O-])cc2)CC1,-43
13,COc1ccc(C2N=C(N)N=C(N)N2c2ccccc2OC)cc1OC.Cl (centres unmarked),-11.7
14,CCc1nnc(NC(=O)CN2CCN(C(=O)c3ccccc3)CC2)s1,14.7
15,CC1=NN(C(=O)Cc2ccc([N+](=O)[O-])cc2)C(O)(C(F)(F)C(F)(F)F)C1 (centres unmarked),-12.4
16,Cc1cc(Br)c2nc3c(c(C(=O)O)c2c1)CCCCC3,4.41
17,CC(=O)Nc1ccc(-c2csc(NNC(=O)c3ccccc3)n2)cc1,24.7
18,CCn1cc(C(=O)N2CCCC(C(=O)c3ccc4ccccc4c3)C2)cn1 (centres unmarked),-18.1
19,CN1/C(=C\C=C(/C#N)C(=O)Nc2ccc(Cl)cc2)C(C)(C)c2ccccc21,13
20,Cc1ccc(CNC(=O)Cn2cnc(S(=O)(=O)N3CCC(C)CC3)c2)o1,-62.1
21,Cc1ccc(C)c(SCC(=O)Nc2nnc(-c3ccccc3)o2)c1,14.1
22,O=c1c2ccccc2nc(-c2ccccc2)n1CCCN1CCOCC1,-20.4
23,CCc1ccc(NC2=NCC(c3ccccc3)S2)cc1 (centres unmarked),-17.5
